# Calls of active or inactive are those of the source. How the source made its calls: active means hit-call score of the fitted dose curve at least 0.9, where 1 is the maximum; inactive means score below 0.9.
# What was measured:
# [1] = ATG_M_32_CIS: Attagene CIS-FACTORIAL HepG2 Assay for M32 Transcription Factor (Internal Marker) (AID 2282949); details: HepG2 Attagene cis-factorial M32 reporter, mRNA; actives raise or lower the signal;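 further: background control marker of the multiplexed CIS panel rather than a real target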
# Method in brief: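 Using DMSO as baseline, bidirectional curve fits were applied to reporter mRNA signals. These came from transiently transfected HepG2 cells exposed for 24 h, with RNA analysed by RT-PCR, FAM primer extension, HpaI digestion and CE.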
# [2] = ATG_M_06_CIS: Attagene CIS-FACTORIAL HepG2 Assay for M06 Transcription Factor (Internal Marker) (AID 2282950); details: HepG2 Attagene CIS-FACTORIAL M06 internal marker reporter; actives raise or lower the signal
# Method in brief: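 Fluorescence-labelled RT-PCR products from cis-promoter reporter units, cut with HpaI and resolved by capillary electrophoresis, give the signal. Cells are human HepG2, dosed for 24 h. Serves as background control, fitted relative to DMSO.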
# [3] = target: Hypoxia-inducible factor 1-alpha (Homo sapiens) (UniProt Q16665); test: ATG_HIF1a_CIS: Attagene CIS-FACTORIAL HepG2 Assay for human Hypoxia Inducible Factor 1 (HIF1A) (AID 2282951); details: HepG2 Attagene cis-factorial HIF1a reporter transcription; actives raise or lower the signal
# Hypoxia-inducible factor 1-alpha (Homo sapiens), sequence (Q16665 whole entry, looked up): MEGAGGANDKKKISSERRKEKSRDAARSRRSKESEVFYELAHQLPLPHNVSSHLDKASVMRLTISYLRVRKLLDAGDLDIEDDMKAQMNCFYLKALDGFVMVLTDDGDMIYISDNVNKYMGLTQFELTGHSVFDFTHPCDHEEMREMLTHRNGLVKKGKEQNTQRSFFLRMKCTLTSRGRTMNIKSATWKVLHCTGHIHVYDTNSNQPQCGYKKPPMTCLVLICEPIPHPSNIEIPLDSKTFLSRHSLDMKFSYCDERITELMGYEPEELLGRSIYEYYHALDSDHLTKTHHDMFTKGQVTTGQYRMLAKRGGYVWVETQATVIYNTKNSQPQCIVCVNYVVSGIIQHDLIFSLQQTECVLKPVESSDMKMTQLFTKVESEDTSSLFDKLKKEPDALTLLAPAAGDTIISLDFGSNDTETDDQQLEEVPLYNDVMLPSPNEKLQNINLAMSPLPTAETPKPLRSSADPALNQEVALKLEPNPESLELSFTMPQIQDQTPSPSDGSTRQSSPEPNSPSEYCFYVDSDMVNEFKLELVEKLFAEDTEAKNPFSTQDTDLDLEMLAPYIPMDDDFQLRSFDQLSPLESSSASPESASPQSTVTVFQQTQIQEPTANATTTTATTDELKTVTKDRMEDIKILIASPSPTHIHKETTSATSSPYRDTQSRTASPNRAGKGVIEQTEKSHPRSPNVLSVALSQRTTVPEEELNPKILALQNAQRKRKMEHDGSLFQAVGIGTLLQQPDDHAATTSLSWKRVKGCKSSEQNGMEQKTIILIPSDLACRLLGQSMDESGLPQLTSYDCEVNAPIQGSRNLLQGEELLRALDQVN
# Method in brief: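 Measures endogenous transcription-factor activity through cis-regulated reporter mRNA in HepG2. Cells dosed 24 h; transcripts quantified by RT-PCR with 6-FAM-labelled products separated by capillary electrophoresis; DMSO serves as negative control.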
# [4] = target: Hepatocyte nuclear factor 6 (Homo sapiens) (UniProt Q9UBC0); test: ATG_HNF6_CIS: Attagene CIS-FACTORIAL HepG2 Assay for human Hepatocyte Nuclear Factor 6 (HNF6) (AID 2282952); details: HepG2 Attagene cis-factorial HNF6 reporter transcription; actives raise or lower the signal
# Hepatocyte nuclear factor 6 (Homo sapiens), sequence (Q9UBC0 whole entry, looked up): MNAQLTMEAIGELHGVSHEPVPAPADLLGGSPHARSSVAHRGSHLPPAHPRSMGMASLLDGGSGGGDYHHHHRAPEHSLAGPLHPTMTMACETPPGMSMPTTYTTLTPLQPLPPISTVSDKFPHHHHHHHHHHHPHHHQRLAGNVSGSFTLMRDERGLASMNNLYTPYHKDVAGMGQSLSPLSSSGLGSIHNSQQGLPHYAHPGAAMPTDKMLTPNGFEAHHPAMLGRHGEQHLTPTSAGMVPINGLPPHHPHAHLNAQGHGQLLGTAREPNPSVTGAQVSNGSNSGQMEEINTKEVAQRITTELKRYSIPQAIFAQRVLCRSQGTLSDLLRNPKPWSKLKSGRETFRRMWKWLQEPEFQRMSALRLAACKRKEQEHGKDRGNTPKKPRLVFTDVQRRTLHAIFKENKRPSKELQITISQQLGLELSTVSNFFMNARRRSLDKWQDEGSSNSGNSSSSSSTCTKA
# Method in brief: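 Endogenous transcription factor activity in human HepG2 liver cells was captured through cis-regulated reporter constructs. After 24 h treatment, reporter mRNA was measured by RT-PCR with capillary electrophoresis, and activity was fitted in both directions relative to DMSO.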
# [5] = target: Heat shock factor protein 1 (Homo sapiens) (UniProt Q00613); test: ATG_HSE_CIS: Attagene CIS-FACTORIAL HepG2 Assay for human Heat Shock Transcription Factor 1 (HSE) (AID 2282953); details: HepG2 HSE cis-reporter, Attagene RNA transcription; actives raise or lower the signal
# Heat shock factor protein 1 (Homo sapiens), sequence (Q00613 whole entry, looked up): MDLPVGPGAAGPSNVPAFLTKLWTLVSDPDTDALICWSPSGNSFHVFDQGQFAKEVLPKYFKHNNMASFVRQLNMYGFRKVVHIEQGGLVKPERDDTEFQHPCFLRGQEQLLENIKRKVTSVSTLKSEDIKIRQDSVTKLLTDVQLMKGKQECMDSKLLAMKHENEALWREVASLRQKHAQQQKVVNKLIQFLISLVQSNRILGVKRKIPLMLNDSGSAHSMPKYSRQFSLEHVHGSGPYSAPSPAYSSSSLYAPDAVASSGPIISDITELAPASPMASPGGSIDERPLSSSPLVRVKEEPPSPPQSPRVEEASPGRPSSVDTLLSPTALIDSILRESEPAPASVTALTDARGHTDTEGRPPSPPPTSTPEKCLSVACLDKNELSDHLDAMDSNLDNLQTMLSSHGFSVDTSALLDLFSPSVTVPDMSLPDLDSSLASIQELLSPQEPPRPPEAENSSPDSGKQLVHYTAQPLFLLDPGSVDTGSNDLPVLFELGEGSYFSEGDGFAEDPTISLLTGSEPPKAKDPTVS
# Method in brief: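 After a 24 h incubation with test chemical, transfected HepG2 cells were harvested for RNA; reporter transcripts were measured by RT-PCR and capillary electrophoresis. Values reflect gain or loss of signal relative to DMSO.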
# [6] = ATG_MRE_CIS: Attagene CIS-FACTORIAL HepG2 Assay for human Metal Responsive Element (MRE) (AID 2282954); details: HepG2 MRE cis-reporter transcription, Attagene multiplex; actives raise or lower the signal
# Method in brief: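 Multiplexed cis-reporter assay in human HepG2 liver cells, 24 h incubation with test chemical. Reporter transcripts measured by RT-PCR and capillary electrophoresis; values from bidirectional curve fitting versus DMSO.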
# [7] = ATG_PBREM_CIS: Attagene CIS-FACTORIAL HepG2 Assay for human Phenobarbital-responsive Enhancer Module (PBREM) (AID 2282955); details: HepG2 PBREM cis-reporter, Attagene multiplexed transcription; actives raise or lower the signal
# Method in brief: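 Fluorescence of labelled reporter cDNA fragments, resolved by capillary electrophoresis, gives mRNA induction in transfected HepG2 cells treated for 24 h; DMSO serves as negative control and baseline.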
# [8] = target: Paired box protein Pax-6 (Homo sapiens) (UniProt P26367); test: ATG_Pax6_CIS: Attagene CIS-FACTORIAL HepG2 Assay for human Paired Box 6 (PAX6) (AID 2282956); details: HepG2 CIS-FACTORIAL PAX6 reporter transcription, RNA readout; actives raise or lower the signal
# Paired box protein Pax-6 (Homo sapiens), sequence (P26367 whole entry, looked up): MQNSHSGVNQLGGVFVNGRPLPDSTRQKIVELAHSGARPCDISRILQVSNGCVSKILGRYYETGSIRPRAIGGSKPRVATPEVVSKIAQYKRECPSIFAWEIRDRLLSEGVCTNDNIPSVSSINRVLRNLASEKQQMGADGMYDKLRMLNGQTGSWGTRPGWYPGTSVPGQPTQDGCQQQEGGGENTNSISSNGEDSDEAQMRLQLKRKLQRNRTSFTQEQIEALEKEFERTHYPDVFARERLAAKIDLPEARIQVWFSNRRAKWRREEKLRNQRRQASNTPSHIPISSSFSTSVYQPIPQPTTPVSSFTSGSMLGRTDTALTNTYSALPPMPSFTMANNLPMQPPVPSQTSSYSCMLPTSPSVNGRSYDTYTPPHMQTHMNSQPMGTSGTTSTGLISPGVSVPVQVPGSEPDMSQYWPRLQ
# Method in brief: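 DMSO-referenced bidirectional fits of reporter mRNA fluorescence; HepG2 with transient cis-promoter MRTUs, 24 h post-dose, RT-PCR plus capillary electrophoresis detection.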
# [9] = ATG_PXRE_CIS: Attagene CIS-FACTORIAL HepG2 Assay for human Pregnane X Receptor Element (PXRE) (AID 2282957); details: HepG2 Attagene CIS-FACTORIAL PXRE reporter, mRNA; actives raise or lower the signal
# Method in brief: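 Endogenous transcription factor activity in HepG2 was gauged through induction of reporter mRNA driven by a cis-regulating promoter element, sampled 24 h post-treatment. Activity was fitted in both directions against DMSO negative control.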
# [10] = ATG_RORE_CIS: Attagene CIS-FACTORIAL HepG2 Assay for human RAR-related Orphan Receptor Element (RORE) (AID 2282959); details: HepG2 Attagene cis-factorial RORE reporter, mRNA; actives raise or lower the signal
# Method in brief: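 Cells were HepG2 carrying transfected cis-regulated reporter constructs, dosed for 24 hours. Total RNA was reverse-transcribed and reporter cDNA amplified, fluorescently labeled and sized by capillary electrophoresis. Activity was fitted bidirectionally relative to DMSO.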
# [11] = target: Transcription factor Sp1 (Homo sapiens) (UniProt P08047); test: ATG_Sp1_CIS: Attagene CIS-FACTORIAL HepG2 Assay for human Specificity Protein 1 (Sp1) (AID 2282961); details: HepG2 Sp1 cis-reporter transcription, actives raise or lower the signal
# Transcription factor Sp1 (Homo sapiens), sequence (P08047 whole entry, looked up): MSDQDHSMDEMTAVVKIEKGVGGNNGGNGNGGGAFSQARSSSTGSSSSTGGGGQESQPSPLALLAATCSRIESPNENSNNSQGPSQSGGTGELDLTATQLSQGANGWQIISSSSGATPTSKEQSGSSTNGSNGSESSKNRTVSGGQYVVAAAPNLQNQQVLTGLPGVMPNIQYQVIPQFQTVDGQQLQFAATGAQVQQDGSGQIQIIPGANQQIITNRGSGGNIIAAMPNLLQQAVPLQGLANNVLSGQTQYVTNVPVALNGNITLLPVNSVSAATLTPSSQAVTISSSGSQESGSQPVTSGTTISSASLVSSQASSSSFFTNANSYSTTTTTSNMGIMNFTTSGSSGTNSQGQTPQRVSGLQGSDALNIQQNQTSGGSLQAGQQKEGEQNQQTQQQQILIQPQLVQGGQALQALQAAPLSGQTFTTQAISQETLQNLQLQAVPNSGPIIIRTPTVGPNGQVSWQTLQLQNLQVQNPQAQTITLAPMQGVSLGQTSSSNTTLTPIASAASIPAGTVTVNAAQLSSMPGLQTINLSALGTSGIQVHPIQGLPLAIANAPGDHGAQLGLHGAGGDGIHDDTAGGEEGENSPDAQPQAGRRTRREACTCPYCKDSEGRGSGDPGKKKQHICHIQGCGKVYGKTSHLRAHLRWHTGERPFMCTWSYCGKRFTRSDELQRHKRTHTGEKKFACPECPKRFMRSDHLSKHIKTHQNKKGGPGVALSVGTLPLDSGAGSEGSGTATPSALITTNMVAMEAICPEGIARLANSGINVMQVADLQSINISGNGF
# Method in brief: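 Endogenous Sp1 activity was gauged in human liver HepG2 cells bearing transfected reporter units under a cis-regulating promoter. After 24 h dosing, reporter mRNA was quantified by RT-PCR with capillary electrophoresis, and activity fitted bidirectionally versus DMSO.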
# [12] = ATG_SREBP_CIS: Attagene CIS-FACTORIAL HepG2 Assay for human Sterol Regulatory Element Binding (SREBP) (AID 2282962); details: HepG2 Attagene cis-factorial SREBP reporter, mRNA; actives raise or lower the signal
# Method in brief: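 In this cis-format assay, HepG2 liver cells express reporters controlled by promoter elements responsive to native transcription factors. Exposure lasts 24 h; reporter mRNA fluorescence from capillary electrophoresis gives the signal, fitted bidirectionally against DMSO.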
# [13] = target: Signal transducer and activator of transcription 3 (Homo sapiens) (UniProt P40763); test: ATG_STAT3_CIS: Attagene CIS-FACTORIAL HepG2 Assay for human Signal Transducer and Activator of Transcription 3 (STAT3) (AID 2282963); details: HepG2, Attagene cis-factorial STAT3 reporter transcription; actives raise or lower the signal
# Signal transducer and activator of transcription 3 (Homo sapiens), sequence (P40763 whole entry, looked up): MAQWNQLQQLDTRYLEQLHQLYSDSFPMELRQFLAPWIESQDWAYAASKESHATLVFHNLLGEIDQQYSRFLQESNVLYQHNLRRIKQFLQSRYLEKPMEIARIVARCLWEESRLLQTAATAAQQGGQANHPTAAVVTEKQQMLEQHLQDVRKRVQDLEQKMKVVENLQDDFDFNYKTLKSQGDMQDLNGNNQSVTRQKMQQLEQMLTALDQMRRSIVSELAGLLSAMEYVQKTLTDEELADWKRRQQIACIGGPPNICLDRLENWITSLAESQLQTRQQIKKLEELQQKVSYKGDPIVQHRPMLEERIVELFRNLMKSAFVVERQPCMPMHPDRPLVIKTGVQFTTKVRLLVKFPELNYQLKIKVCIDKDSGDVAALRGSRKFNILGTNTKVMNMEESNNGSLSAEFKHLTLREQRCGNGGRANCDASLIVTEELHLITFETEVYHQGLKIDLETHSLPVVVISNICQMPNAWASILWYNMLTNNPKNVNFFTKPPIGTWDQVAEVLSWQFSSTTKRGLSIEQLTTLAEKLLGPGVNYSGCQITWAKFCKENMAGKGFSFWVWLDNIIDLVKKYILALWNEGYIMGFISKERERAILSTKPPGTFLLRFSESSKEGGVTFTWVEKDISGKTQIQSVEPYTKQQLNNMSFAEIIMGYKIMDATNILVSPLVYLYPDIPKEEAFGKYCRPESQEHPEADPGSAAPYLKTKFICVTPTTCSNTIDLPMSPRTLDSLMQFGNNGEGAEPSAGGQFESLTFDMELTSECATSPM
# Method in brief: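 Cis-factorial format: endogenous transcription factors in HepG2 drive transfected reporter units. After 24 h treatment, reporter RNA was reverse-transcribed, amplified, FAM-labelled and HpaI-digested before CE analysis; activity scored in both directions against DMSO.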
# [14] = ATG_TA_CIS: Attagene CIS-FACTORIAL HepG2 Assay for human TA Basal Promoter (AID 2282964); details: HepG2 Attagene CIS-factorial TA basal promoter reporter; actives raise or lower the signal
# Method in brief: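 Multiplexed mRNA reporter assay, HepG2, 24 h. Reporter cDNA amplified, 6-FAM primer-extended, HpaI-cut, CE-sized; DMSO = negative control and baseline.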
# [15] = ATG_TCF_b_cat_CIS: Attagene CIS-FACTORIAL HepG2 Assay for human T-Cell-Factor with beta-catenin (TCF/b-cat) (AID 2282965); details: HepG2 TCF/beta-catenin cis-reporter transcription, actives raise or lower the signal
# Method in brief: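 Endogenous TCF/LEF activity read as reporter transcript level via RT-PCR and capillary electrophoresis fluorescence in transfected HepG2, 24 h exposure; gain or loss of signal fitted against DMSO controls.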
# [16] = ATG_TAL_CIS: Attagene CIS-FACTORIAL HepG2 Assay for human TAL Basal Promoter (AID 2282966); details: HepG2 Attagene cis-factorial TAL promoter reporter; actives raise or lower the signal;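 further: background control endpoint measuring basal TAL promoter reporter mRNA not a specific factor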
# Method in brief: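 Endogenous transcription-factor activity is sensed in HepG2 cells through transfected cis-promoter reporter constructs. After 24 h dosing, reporter transcripts are quantified by RT-PCR and capillary electrophoresis. Gain or loss of signal is fitted relative to DMSO.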
# [17] = ATG_TGFb_CIS: Attagene CIS-FACTORIAL HepG2 Assay for human Transforming Growth Factor (TGF) (AID 2282967); details: HepG2 Attagene CIS TGFb reporter, mRNA transcription; actives raise or lower the signal
# Method in brief: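 Transcript-level reporter readout: HepG2 transfectants, 24 h exposure, RNA to cDNA, reporter-specific PCR, fluorescent primer extension, capillary sizing against ROX standards. Gain- or loss-of-signal relative to DMSO.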
# [18] = ATG_VDRE_CIS: Attagene CIS-FACTORIAL HepG2 Assay for human Vitamin D Receptor Element (VDRE) (AID 2282968); details: HepG2 VDRE cis-reporter transcription, actives raise or lower the signal
# Method in brief: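 Measures endogenous factor activity through cis-element-driven reporter transcripts in transiently transfected HepG2. Cells are treated 24 h; reporter mRNA is quantified by RT-PCR and capillary electrophoresis; fitting is bidirectional.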
# [19] = ATG_Sox_CIS: Attagene CIS-FACTORIAL HepG2 Assay for human SRY-box transcription factor (SOX) (AID 2282960); details: HepG2 Attagene cis-factorial SOX reporter, mRNA; actives raise or lower the signal
# Method in brief: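 Transient MRTU transfection of HepG2; 24 h compound incubation; TriZol RNA, oligo(dT) RT, PCR, 6-FAM primer extension, HpaI cut, CE. Bidirectional fit, DMSO = baseline.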
# [20] = ATG_PPRE_CIS: Attagene CIS-FACTORIAL HepG2 Assay for human Peroxisome Proliferator-activated Response Element (PPRE) (AID 2282958); details: HepG2 PPRE cis-element reporter, Attagene transcription factor profiling; actives raise or lower the signal
# Method in brief: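 Cells are first transfected transiently with the multiplexed reporter library, then dosed for 24 h. Total RNA is reverse-transcribed, amplified, fluorescently end-labeled and HpaI-cut before capillary electrophoresis; activity is fitted bidirectionally against DMSO controls.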
compound,measurement,setting,value
O=P(O)(O)CCC(F)(F)C(F)(F)C(F)(F)C(F)(F)C(F)(F)C(F)(F)F,outcome,[1],inactive
same,outcome,[2],inactive
same,outcome,[3],inactive
same,outcome,[4],inactive
same,outcome,[5],inactive
same,outcome,[6],inactive
same,outcome,[7],inactive
same,outcome,[8],inactive
same,outcome,[9],inactive
same,outcome,[10],inactive
same,outcome,[11],inactive
same,outcome,[12],inactive
same,outcome,[13],inactive
same,outcome,[14],inactive
same,outcome,[15],inactive
same,outcome,[16],inactive
same,outcome,[17],inactive
same,outcome,[18],inactive
COCN(COC)c1nc(N(COC)COC)nc(N(COC)COC)n1,outcome,[1],inactive
same,outcome,[2],inactive
same,outcome,[3],inactive
same,outcome,[4],inactive
same,outcome,[5],inactive
same,outcome,[6],inactive
same,outcome,[7],inactive
same,outcome,[8],inactive
same,AC50,[9],45.3 µM (active)
same,outcome,[19],inactive
same,outcome,[11],inactive
same,outcome,[12],inactive
same,outcome,[13],inactive
same,outcome,[14],inactive
same,outcome,[15],inactive
same,outcome,[17],inactive
same,outcome,[18],inactive
O=C(F)C(F)(F)C(F)(F)C(F)(F)C(F)F,outcome,[1],inactive
same,outcome,[2],inactive
same,outcome,[3],inactive
same,outcome,[4],inactive
same,outcome,[5],inactive
same,outcome,[6],inactive
same,outcome,[7],inactive
same,outcome,[8],inactive
same,outcome,[20],inactive
same,outcome,[10],inactive
same,outcome,[11],inactive
same,outcome,[12],inactive
same,outcome,[13],inactive
same,outcome,[14],inactive
same,outcome,[15],inactive
same,outcome,[16],inactive
same,outcome,[17],inactive
same,outcome,[18],inactive
FC(F)(F)C(F)(F)C(F)(F)C(F)(F)I,outcome,[1],inactive
same,outcome,[2],inactive
same,outcome,[3],inactive
same,outcome,[4],inactive
same,outcome,[5],inactive
same,outcome,[6],inactive
same,outcome,[7],inactive
same,outcome,[8],inactive
same,outcome,[20],inactive
same,outcome,[10],inactive
same,outcome,[19],inactive
same,outcome,[11],inactive
same,outcome,[12],inactive
same,outcome,[13],inactive
same,outcome,[14],inactive
same,outcome,[15],inactive
same,outcome,[16],inactive
same,outcome,[17],inactive
same,outcome,[18],inactive
C[N+](C)(CCCNS(=O)(=O)CCC(F)(F)C(F)(F)C(F)(F)C(F)(F)C(F)(F)C(F)(F)F)CC(=O)[O-],outcome,[1],inactive
same,outcome,[2],inactive
same,outcome,[3],inactive
same,outcome,[4],inactive
same,outcome,[5],inactive
same,outcome,[6],inactive
same,outcome,[7],inactive
same,AC50,[9],0.00267 µM (active)
same,outcome,[20],inactive
same,outcome,[10],inactive
same,outcome,[19],inactive
same,outcome,[11],inactive
same,AC50,[12],0.00355 µM (active)
same,outcome,[13],inactive
same,outcome,[14],inactive
same,AC50,[15],0.000979 µM (active)
same,outcome,[16],inactive
same,outcome,[17],inactive
same,outcome,[18],inactive
Cn1sccc1=O,outcome,[1],inactive
same,outcome,[2],inactive
same,outcome,[3],inactive
same,outcome,[4],inactive
same,AC50,[5],161 µM (active)
same,AC50,[6],163 µM (active)
same,outcome,[7],inactive
same,AC50,[9],142 µM (active)
same,outcome,[20],inactive
same,outcome,[10],inactive
same,AC50,[19],154 µM (active)
same,AC50,[11],153 µM (active)
same,AC50,[12],161 µM (active)
same,outcome,[13],inactive
same,outcome,[14],inactive
same,AC50,[15],92.9 µM (active)
same,outcome,[16],inactive
same,outcome,[17],inactive
same,outcome,[18],inactive
Cc1ccc(N=Nc2c(O)ccc3ccccc23)c(C)c1,outcome,[1],inactive
same,outcome,[2],inactive
same,AC50,[3],13.2 µM (active)
same,outcome,[4],inactive
same,AC50,[5],3.78 µM (active)
same,outcome,[6],inactive
same,outcome,[7],inactive
same,outcome,[8],inactive
same,AC50,[9],2.81 µM (active)
same,outcome,[10],inactive
same,outcome,[19],inactive
same,outcome,[11],inactive
same,outcome,[12],inactive
same,outcome,[13],inactive
same,outcome,[14],inactive
same,outcome,[15],inactive
same,AC50,[18],2.55 µM (active)
